Reference: PubChem BioAssay (EPA / NIEHS)
Results filed as inconclusive are left out. More than one record can exist for a structure, and the calls need not agree. The source made the active and inactive calls. How the source made its calls, unless noted: active means hit-call score of the fitted dose curve at least 0.9, where 1 is the maximum; inactive means score below 0.9.

Assays:
[1] = biological target: human Vitamin D Receptor (VDR), VDR (gene 7421) (UniProt P11473); experiment: ATG_VDR_TRANS: Attagene TRANS-FACTORIAL HepG2 Assay for human Vitamin D Receptor (VDR) (AID 2283022; active means hit-call score of the fitted dose curve at least 0.9, where 1 is the maximum)
Chain of human Vitamin D Receptor (VDR), VDR (gene 7421) (P11473 whole entry, looked up): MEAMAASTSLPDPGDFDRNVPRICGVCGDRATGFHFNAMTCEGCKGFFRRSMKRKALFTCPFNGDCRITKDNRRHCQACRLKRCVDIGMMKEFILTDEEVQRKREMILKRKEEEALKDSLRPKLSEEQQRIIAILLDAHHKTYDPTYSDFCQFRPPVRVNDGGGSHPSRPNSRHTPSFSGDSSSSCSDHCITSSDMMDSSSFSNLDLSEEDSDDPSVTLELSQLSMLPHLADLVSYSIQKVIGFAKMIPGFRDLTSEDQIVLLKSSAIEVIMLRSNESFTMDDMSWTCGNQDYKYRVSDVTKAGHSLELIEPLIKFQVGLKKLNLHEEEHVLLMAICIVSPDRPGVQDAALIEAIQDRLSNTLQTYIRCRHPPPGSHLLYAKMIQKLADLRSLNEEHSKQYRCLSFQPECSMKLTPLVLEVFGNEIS
In short: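 Multiplexed TRANS reporter in HepG2; 24 h treatment; reporter mRNA by RT-PCR plus capillary electrophoresis; upregulation scored relative to DMSO.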

[2] = BSK_3C_SRB: Viability Assessment in the BioMAP Diversity Plus: 3C Assay (AID 2283023); conditions: primary human endothelial cells (HUVEC);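 further: fitted both ways against DMSO so a hit may be signal rise or drop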
In short: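 Overt cytotoxicity is gauged in parallel confluent HUVEC cultures by SRB total-protein staining at the time of biomarker measurement, 24 h after dosing. Gain or loss of signal is fitted versus DMSO.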

[3] = BSK_3C_Vis: BioMAP Diversity Plus: 3C Assay for Morphology Visualization (AID 2283025); conditions: primary human endothelial cells (HUVEC);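 further: fitted both ways so gain or loss versus DMSO counts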
In short: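 Human umbilical vein endothelial cells in the 3C system were imaged by light microscopy 24 h after chemical dosing to record cell morphology. Activity was fitted bidirectionally against DMSO as negative control and baseline; the endpoint serves as a background control.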

[4] = read-out: Pselectin, SELP (gene 6403); experiment: BSK_4H_Pselectin: BioMAP Diversity Plus: 4H Assay for Pselectin Biomarker Activity (AID 2283026); conditions: primary human endothelial cells (HUVEC); actives raise or lower the signal
In short: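 Primary human umbilical vein endothelial cells were exposed to test chemical for 24 h, then cell-surface P-selectin was quantified by ELISA. Activity was fitted bidirectionally against DMSO as negative control and baseline.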

[5] = BSK_4H_SRB: Viability Assessment in the BioMAP Diversity Plus: 4H Assay (AID 2283027); conditions: primary human endothelial cells (HUVEC);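 further: cells exposed to compound for 24 h before staining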;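 on AC50: curves fitted both ways versus DMSO so AC50 may be loss or gain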
In short: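 Human umbilical vein endothelial cells, 24 h after chemical dosing; total protein measured by 0.1% sulforhodamine B staining after 10% TCA fixation, read at 560 nm. Bidirectional fitting against DMSO.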

[6] = BSK_BE3C_SRB: Viability Assessment in the BioMAP Diversity Plus: BE3C Assay (AID 2283028); conditions: primary human bronchial epithelial cells;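 on AC50: fitted both ways so AC50 may mark signal gain or loss versus DMSO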
In short: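 SRB total-protein staining (0.1%, after TCA fixation) of chemically dosed human bronchial epithelial primary cells at 24 h; DMSO serves as the negative control for bidirectional curve fitting.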

[7] = read-out: Thrombomodulin, THBD (gene 7056); experiment: BSK_3C_Thrombomodulin: BioMAP Diversity Plus: 3C Assay for Thrombomodulin Biomarker Activity (AID 2283029); conditions: primary human endothelial cells (HUVEC); actives raise or lower the signal
In short: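 Primary human umbilical vein endothelial cells (3C system) were exposed to chemical for 24 h, then thrombomodulin levels were measured by ELISA. Activity was fitted bidirectionally against the DMSO negative control as baseline.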

[8] = read-out: Urokinase-type plasminogen activator receptor (uPAR), PLAUR (gene 5329); experiment: BSK_4H_uPAR: BioMAP Diversity Plus: 4H Assay for Urokinase-type plasminogen activator receptor (uPAR) Biomarker Activity (AID 2283030); conditions: primary human endothelial cells (HUVEC); actives raise or lower the signal
In short: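 Endpoint derived via bidirectional curve fitting against DMSO baseline; readout was ELISA detection of uPAR on umbilical vein endothelial cells at 24 h post-treatment, with SRB-stained parallel cultures assessing cytotoxicity.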

[9] = read-out: Vascular endothelial growth factor receptor 2 (Homo sapiens) (UniProt P35968); experiment: BSK_4H_VEGFRII: BioMAP Diversity Plus: 4H Assay for Vascular endothelial growth factor receptor 2 (VEGFR2) Biomarker Activity (AID 2283031); conditions: primary human endothelial cells (HUVEC); actives raise or lower the signal
In short: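 In this multiplexed HUVEC system, biomarker ELISA was performed after 24 h chemical exposure. Parallel SRB staining (TCA fixation, 560 nm) tracked cytotoxicity; DMSO served as baseline.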

[10] = read-out: Matrix Metallopeptidase 1 (MMP1), MMP1 (gene 4312); experiment: BSK_BE3C_MMP1: BioMAP Diversity Plus: BE3C Assay for Matrix Metallopeptidase 1 (MMP1) Biomarker Activity (AID 2283024); conditions: primary human bronchial epithelial cells; actives raise or lower the signal
In short: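 Primary human bronchial epithelial cells were dosed with test chemicals, and MMP1 levels were measured by ELISA 24 h later. Data were fitted bidirectionally against DMSO as the negative control and activity baseline.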

Measured: AC50

CCCCCCCC(=O)O
inactive: [1] | [2] | [3] | [4] | [5] | [6] | [7] | [8] | [9]

ClC1=C(Cl)C(Cl)(Cl)C(Cl)=C1Cl
inactive: [1] | [9]
active: [2] 5.75 µM | [3] 7.95 µM | [4] 5.42 µM | [5] 6.82 µM | [6] 6.99 µM | [7] 10.3 µM | [8] 5.91 µM

COC(=O)CCCCC(=O)OC
inactive: [1] | [10] | [3] | [4] | [5] | [6] | [7] | [8] | [9]

NC(=O)N1C(=O)C(C(=O)c2cc(Cl)cs2)c2cc(F)c(Cl)cc21 (configuration not stated)
inactive: [1] | [7] | [9]
active: [2] 14 µM | [3] 37.5 µM | [4] 11.4 µM | [5] 15.2 µM | [6] 9.99 µM | [8] 12.7 µM

CC(O)C(=O)O (configuration not stated)
inactive: [1]

O=C1OC2(c3ccccc31)c1cc(Br)c(O)c(Br)c1Oc1c2cc(Br)c(O)c1Br
inactive: [1]

CC[C@H](C)[C@@H](C(=O)O)n1sc2ccccc2c1=O
inactive: [1] | [2] | [10] | [3] | [4] | [5] | [6] | [7] | [8] | [9]

CCC(=C(c1ccc(O)cc1)c1ccc(OCCN(C)C)cc1)c1ccccc1
active: [1] 11.6 µM | [2] 9.01 µM | [3] 6.97 µM | [4] 6.16 µM | [5] 8.19 µM | [6] 9.32 µM | [7] 12.8 µM | [8] 7.41 µM
inactive: [1] | [9]

CN1CCC[C@H]1c1cccnc1
inactive: [1] | [2] | [3] | [4] | [5] | [6] | [7] | [8] | [9]

CC[C@H](c1ccc(O)cc1)[C@@H](CC)c1ccc(O)cc1
inactive: [1] | [9]
active: [10] 38 µM | [3] 22.3 µM | [4] 20.3 µM | [5] 30.6 µM | [6] 35.8 µM | [7] 31 µM | [8] 26 µM

c1ccc2cc3c(ccc4ccccc43)cc2c1
active: [10] 1.42 µM | [3] 9.8 µM
inactive: [1] | [2] | [4] | [5] | [6] | [7] | [8] | [9]

NC(=O)N(O)[C@@H]1C=C[C@H](Oc2cccc(Oc3ccc(F)cc3)c2)C1
inactive: [1] | [10] | [3] | [4] | [5] | [6] | [7] | [8] | [9]
active: [2] 9.5 µM

CC(C)(C)c1ccc(O)c(C(C)(C)C)c1
active: [2] 9.68 µM | [10] 32.4 µM | [3] 6.71 µM | [4] 7.52 µM | [5] 12.4 µM | [6] 32 µM | [8] 10.6 µM
inactive: [1] | [7] | [9]

CCCCC(CC)COC(=O)CCCCC(=O)OCc1ccccc1 (configuration not stated)
inactive: [1] | [10] | [3] | [4] | [5] | [6] | [7] | [8] | [9]

CC(=O)NC1(c2cccc(F)c2)CCN(CC[C@@]2(c3ccc(Cl)c(Cl)c3)CN(c3ccccc3)C(=O)CO2)CC1
inactive: [1] | [10] | [6] | [7] | [9]
active: [2] 21.6 µM | [3] 12.7 µM | [4] 20.4 µM | [5] 20.3 µM | [8] 16.6 µM

CCc1ccc(CCOc2ccc(CC3SC(=O)NC3=O)cc2)nc1 (configuration not stated)
inactive: [1] | [3] | [4] | [5] | [6] | [7] | [8] | [9]

CC1=C(/C=C/C(C)=C/C=C/C(C)=C/C(=O)O)C(C)(C)CCC1
active: [10] 0.854 µM | [4] 31.7 µM
inactive: [1] | [3] | [5] | [6] | [7] | [8] | [9]
